Numbering of substitutions follows the chain as printed; changes in the protein carry UniProt numbers. Over roughly 16,000 sequences, “ka relative to ugcaugu” has its median near 0.096; the highest 2% begin near 0.35. Shown is part of a subset that was picked to be rich in the highest values.
T1: RBFOX1 RRM RbFoxmut (Fox-RRM*) (Homo sapiens, UniProt Q9NWB1 109-208, R118D;E147R;N151S;E152T)
T1 sequence: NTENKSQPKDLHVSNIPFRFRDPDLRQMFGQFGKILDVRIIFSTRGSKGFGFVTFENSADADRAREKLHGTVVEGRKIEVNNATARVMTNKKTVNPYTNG

B1: UUAGCGG (DNA:RNA)
RNA: GGGAGACCGGAAUUCAGAUUGUCCUUAGCGGUUAAAUCCCGUCGUAGCCACCA
DNA 1: CAATCTGAATTCCGGTCTCCC
DNA 2: TGGTGGCTACGACGGGATT
B2: AGAGGUC (DNA:RNA)
RNA: B1 RNA with U25A, U26G, C29G, G30U, G31C
DNA 1: CAATCTGAATTCCGGTCTCCC
DNA 2: TGGTGGCTACGACGGGATT
B3: CCAGAUU (DNA:RNA)
RNA: B1 RNA with U25C, U26C, C29A, G30U, G31U
DNA 1: CAATCTGAATTCCGGTCTCCC
DNA 2: TGGTGGCTACGACGGGATT
B4: UUCCUGU (DNA:RNA)
RNA: B1 RNA with A27C, G28C, C29U, G31U
DNA 1: CAATCTGAATTCCGGTCTCCC
DNA 2: TGGTGGCTACGACGGGATT
B5: GGACAAA (DNA:RNA)
RNA: B1 RNA with U25G, U26G, G28C, C29A, G30A, G31A
DNA 1: CAATCTGAATTCCGGTCTCCC
DNA 2: TGGTGGCTACGACGGGATT
B6: CCCAACC (DNA:RNA)
RNA: GGGAGACCGGAAUUCAGAUUGUCCCCCAACCUUAAAUCCCGUCGUAGCCACCA
DNA 1: CAATCTGAATTCCGGTCTCCC
DNA 2: TGGTGGCTACGACGGGATT
B7: GCCACAA (DNA:RNA)
RNA: B6 RNA with C25G, A29C, C30A, C31A
DNA 1: CAATCTGAATTCCGGTCTCCC
DNA 2: TGGTGGCTACGACGGGATT
B8: UGUAAGU (DNA:RNA)
RNA: B6 RNA with C25U, C26G, C27U, C30G, C31U
DNA 1: CAATCTGAATTCCGGTCTCCC
DNA 2: TGGTGGCTACGACGGGATT
B9: UCAGUAU (DNA:RNA)
RNA: B1 RNA with U26C, C29U, G30A, G31U
DNA 1: CAATCTGAATTCCGGTCTCCC
DNA 2: TGGTGGCTACGACGGGATT
B10: AUUAGAG (DNA:RNA)
RNA: B1 RNA with U25A, A27U, G28A, C29G, G30A
DNA 1: CAATCTGAATTCCGGTCTCCC
DNA 2: TGGTGGCTACGACGGGATT
B11: CCAGAGU (DNA:RNA)
RNA: B6 RNA with C27A, A28G, C30G, C31U
DNA 1: CAATCTGAATTCCGGTCTCCC
DNA 2: TGGTGGCTACGACGGGATT
B12: GUCGUGU (DNA:RNA)
RNA: B1 RNA with U25G, A27C, C29U, G31U
DNA 1: CAATCTGAATTCCGGTCTCCC
DNA 2: TGGTGGCTACGACGGGATT
B13: GUUUGUG (DNA:RNA)
RNA: B1 RNA with U25G, A27U, G28U, C29G, G30U
DNA 1: CAATCTGAATTCCGGTCTCCC
DNA 2: TGGTGGCTACGACGGGATT
B14: GUCCGAG (DNA:RNA)
RNA: B1 RNA with U25G, A27C, G28C, C29G, G30A
DNA 1: CAATCTGAATTCCGGTCTCCC
DNA 2: TGGTGGCTACGACGGGATT
B15: GUUGUGU (DNA:RNA)
RNA: B1 RNA with U25G, A27U, C29U, G31U
DNA 1: CAATCTGAATTCCGGTCTCCC
DNA 2: TGGTGGCTACGACGGGATT
B16: GAGUUGU (DNA:RNA)
RNA: B1 RNA with U25G, U26A, A27G, G28U, C29U, G31U
DNA 1: CAATCTGAATTCCGGTCTCCC
DNA 2: TGGTGGCTACGACGGGATT
B17: GAGUUUG (DNA:RNA)
RNA: B1 RNA with U25G, U26A, A27G, G28U, C29U, G30U
DNA 1: CAATCTGAATTCCGGTCTCCC
DNA 2: TGGTGGCTACGACGGGATT
B18: CGUUUUG (DNA:RNA)
RNA: B6 RNA with C26G, C27U, A28U, A29U, C30U, C31G
DNA 1: CAATCTGAATTCCGGTCTCCC
DNA 2: TGGTGGCTACGACGGGATT
B19: GUGUUUG (DNA:RNA)
RNA: B1 RNA with U25G, A27G, G28U, C29U, G30U
DNA 1: CAATCTGAATTCCGGTCTCCC
DNA 2: TGGTGGCTACGACGGGATT
B20: GUGUCGU (DNA:RNA)
RNA: B1 RNA with U25G, A27G, G28U, G31U
DNA 1: CAATCTGAATTCCGGTCTCCC
DNA 2: TGGTGGCTACGACGGGATT
B21: GUGUAUA (DNA:RNA)
RNA: B6 RNA with C25G, C26U, C27G, A28U, C30U, C31A
DNA 1: CAATCTGAATTCCGGTCTCCC
DNA 2: TGGTGGCTACGACGGGATT
B22: GUGUGUA (DNA:RNA)
RNA: B1 RNA with U25G, A27G, G28U, C29G, G30U, G31A
DNA 1: CAATCTGAATTCCGGTCTCCC
DNA 2: TGGTGGCTACGACGGGATT
B23: UUGUGUA (DNA:RNA)
RNA: B1 RNA with A27G, G28U, C29G, G30U, G31A
DNA 1: CAATCTGAATTCCGGTCTCCC
DNA 2: TGGTGGCTACGACGGGATT
B24: UAUACUA (DNA:RNA)
RNA: B1 RNA with U26A, A27U, G28A, G30U, G31A
DNA 1: CAATCTGAATTCCGGTCTCCC
DNA 2: TGGTGGCTACGACGGGATT
B25: CUUGGCU (DNA:RNA)
RNA: B6 RNA with C26U, C27U, A28G, A29G, C31U
DNA 1: CAATCTGAATTCCGGTCTCCC
DNA 2: TGGTGGCTACGACGGGATT
B26: AAGCCAC (DNA:RNA)
RNA: B6 RNA with C25A, C26A, C27G, A28C, A29C, C30A
DNA 1: CAATCTGAATTCCGGTCTCCC
DNA 2: TGGTGGCTACGACGGGATT
B27: CUGCCGC (DNA:RNA)
RNA: B1 RNA with U25C, A27G, G28C, G31C
DNA 1: CAATCTGAATTCCGGTCTCCC
DNA 2: TGGTGGCTACGACGGGATT
B28: UACUCGG (DNA:RNA)
RNA: B1 RNA with U26A, A27C, G28U
DNA 1: CAATCTGAATTCCGGTCTCCC
DNA 2: TGGTGGCTACGACGGGATT
B29: CAGGGUU (DNA:RNA)
RNA: B6 RNA with C26A, C27G, A28G, A29G, C30U, C31U
DNA 1: CAATCTGAATTCCGGTCTCCC
DNA 2: TGGTGGCTACGACGGGATT
B30: CCUACAU (DNA:RNA)
RNA: B6 RNA with C27U, A29C, C30A, C31U
DNA 1: CAATCTGAATTCCGGTCTCCC
DNA 2: TGGTGGCTACGACGGGATT
B31: UGUCUCG (DNA:RNA)
RNA: B1 RNA with U26G, A27U, G28C, C29U, G30C
DNA 1: CAATCTGAATTCCGGTCTCCC
DNA 2: TGGTGGCTACGACGGGATT

These binders were tested against T1, RBFOX1 RRM RbFoxmut (Fox-RRM*) (assay: EMSA; HiTS-Eq, 1 nM pool, 10 min; buffer printed only for the single-RNA assays: 10 mM Tris pH 7.5, 150 mM NaCl, 3.4 mM EDTA, 0.001% NP-40, 30 C). Settings: tags: His6 N-terminal (pET28a); label: 5' 32P.
How it was run: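 Purified wild-type or mutant RbFox RRM at increasing concentrations was equilibrated with 1 nM of 5′-radiolabelled RNA carrying 7 randomized nucleotides for 10 min in 50 µL. Unbound RNA was separated by 8% native PAGE and sequenced. Relative association constants came from read-count changes of each RNA species compared with the control reaction, normalised to the cognate motif.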

Row | Binder | binding signal
1 | B1 | 0.0965 KA relative to UGCAUGU
2 | B2 | 0.108 KA relative to UGCAUGU
3 | B3 | 0.0808 KA relative to UGCAUGU
4 | B4 | 0.0952 KA relative to UGCAUGU
5 | B5 | 0.0761 KA relative to UGCAUGU
6 | B6 | 0.0535 KA relative to UGCAUGU
7 | B7 | 0.0608 KA relative to UGCAUGU
8 | B8 | 0.118 KA relative to UGCAUGU
9 | B9 | 0.116 KA relative to UGCAUGU
10 | B10 | 0.146 KA relative to UGCAUGU
11 | B11 | 0.126 KA relative to UGCAUGU
12 | B12 | 0.187 KA relative to UGCAUGU
13 | B13 | 0.462 KA relative to UGCAUGU
14 | B14 | 0.129 KA relative to UGCAUGU
15 | B15 | 0.224 KA relative to UGCAUGU
16 | B16 | 0.138 KA relative to UGCAUGU

Row | Binder | binding signal
17 | B17 | 0.361 KA relative to UGCAUGU
18 | B18 | 0.133 KA relative to UGCAUGU
19 | B19 | 0.68 KA relative to UGCAUGU
20 | B20 | 0.164 KA relative to UGCAUGU
21 | B21 | 0.166 KA relative to UGCAUGU
22 | B22 | 0.371 KA relative to UGCAUGU
23 | B23 | 0.315 KA relative to UGCAUGU
24 | B24 | 0.0619 KA relative to UGCAUGU
25 | B25 | 0.102 KA relative to UGCAUGU
26 | B26 | 0.0884 KA relative to UGCAUGU
27 | B27 | 0.116 KA relative to UGCAUGU
28 | B28 | 0.0779 KA relative to UGCAUGU
29 | B29 | 0.106 KA relative to UGCAUGU
30 | B30 | 0.0881 KA relative to UGCAUGU
31 | B31 | 0.32 KA relative to UGCAUGU
